Assay outcomes (PubChem)
TRHR PAM: qHTS for Small Molecule Agonists and Allosteric Enhancers of Human TRH Receptor: Primary Screen for Enhancers; Thyrotropin-releasing hormone receptor (Homo sapiens), P34981; TRHR cells, fluo-8 calcium fluorescence, EC20 TRH enhancement; enhancement, % at 2 µM; 360,000 compounds, 0.66% hits; AID 493056, 2011; in the data active = enhancement above about 30%; also: 0% is about no effect
Target sequence (P34981 whole entry, looked up): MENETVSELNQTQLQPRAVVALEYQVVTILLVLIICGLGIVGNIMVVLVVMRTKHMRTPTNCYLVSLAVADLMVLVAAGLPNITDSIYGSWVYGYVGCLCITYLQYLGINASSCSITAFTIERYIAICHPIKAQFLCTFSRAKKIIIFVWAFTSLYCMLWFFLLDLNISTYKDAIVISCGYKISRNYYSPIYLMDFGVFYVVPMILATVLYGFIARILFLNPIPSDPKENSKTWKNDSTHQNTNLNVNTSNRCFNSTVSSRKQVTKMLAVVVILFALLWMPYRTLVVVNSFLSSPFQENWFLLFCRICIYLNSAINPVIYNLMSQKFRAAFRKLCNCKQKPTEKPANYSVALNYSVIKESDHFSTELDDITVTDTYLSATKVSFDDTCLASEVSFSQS
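Enhancer read-out: after compound pinning and an initial kinetic agonist-mode read, an EC20 of TRH (10 nM final) was injected and fluo-8 calcium signal (Ex 480/Em 530) followed at 1 s/cycle for 100 cycles in TRHR-expressing cells.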
D1 PAM: Potentiators of Human D1 Dopamine Receptor: qHTS. HEK293 TREx D1 cells, calcium flux, dopamine EC20 potentiation. potentiation, % at 10 µM. D(1A) dopamine receptor (Homo sapiens), P21728. 360,000 compounds, 0.036% hits; in the data active = potentiation above about 30%; also: 0% is about no effect
USP1 inh: Inhibitors of USP1/UAF1: Primary Screen | Ubiquitin carboxyl-terminal hydrolase 1 (Homo sapiens), O94782 | recombinant USP1/UAF1, Ub-Rhodamine cleavage fluorescence | Potency, µM (highest dose often 57.1 µM), for inactives: at the highest dose activity change, negative = inhibition, hits mostly inhibitors | 390,000 compounds, 0.23% hits | AID 743255, 2014; active = well fitted inhibition curve with a large enough effect; inconclusive = small, poorly fitted or top-dose-only effect; inactive = no such curve, though single readings can be large or run the other way; also: potency is read from the fitted curve at half-maximal effect; % is scaled to controls: 0 for no effect and ±100 for the full control effect; nearly all actives have a fitted effect of over 60% in size
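USP1/UAF1 complex at 1 nM was preincubated with compound for 15 min at room temperature, then Ub-Rho substrate (150nM final) was added. Fluorescence (480/540 nm) was read kinetically, 6 reads every 60 seconds.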
D1 ag: Allosteric Agonists of the Human D1 Dopamine Receptor: qHTS. activation, % at 2 µM. AID 504660, 2011. 360,000 compounds, 1% hits. D(1A) dopamine receptor (Homo sapiens), P21728. HEK293 T-REx D1 cells, calcium flux, agonist mode; also: 0% is about no effect
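Agonism was scored from calcium flux recorded over 180 s (1 read/s) after pintool compound addition, following a 10-cycle baseline. Cells were inducible force-coupled HEK293 TREx D1, plated overnight at 30 C and loaded with no-wash calcium dye.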
TRHR ag: qHTS for Small Molecule Agonists and Allosteric Enhancers of Human TRH Receptor: Primary Screen for Agonists. TRHR cells, calcium flux fluo-8, FDSS agonist mode. 360,000 compounds, 0.18% hits. activation, % at 2 µM. AID 493084, 2011. Thyrotropin-releasing hormone receptor (Homo sapiens), P34981; also: 0% is about no effect
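TRHR-expressing cells, plated overnight in medium with 10% serum, were loaded with fluo-8 calcium dye at room temperature. After a 10 s baseline, library compound was pin-added and calcium release was recorded kinetically (ex 480/em 530) as agonist response.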
D1 antagonist: Antagonist of Human D 1 Dopamine Receptor: qHTS | HEK293 TREx D1 cells, calcium flux, dopamine EC80; active compounds read low | activity change, negative = inhibition, % at 10 µM | 360,000 compounds, 3.2% hits | AID 504652, 2011; in the data active = activity change below about -30%; also: % is scaled to controls: 0 for no effect and ±100 for the full control effect
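Compound effects on dopamine-evoked calcium signalling were measured in tetracycline-induced HEK293 Trex D1 cells. Dopamine at EC80 followed a 180 s compound pre-read, and fluorescence was tracked kinetically for 180 s more.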
* = called active by the depositor; u = inconclusive; x = no result shown; ! = repeats disagree. Rows were chosen to be rich in hits. Some 4.4% of all compounds tested hit in one or more screens of this group. Rule as the data show it, unless noted: active = activation above about 30%; inactive = the rest.

SMILES | TRHR PAM | D1 PAM | USP1 inh | D1 ag | TRHR ag | D1 antagonist
COc1ccc(C)cc1NC(=O)CCN1CC(C)OC(C)C1 (configuration not stated) | -3.1 | -3.0 | -15.3% | 0.7 | 0.1 | -30.3*
CCc1ccc(NC(=O)CC2C(=O)N(c3ccc(F)cc3)C(=O)N2Cc2ccc(F)cc2)cc1 (configuration not stated) | -2.6 | -4.0 | 2.4% | 0.8 | 1.2 | -30.5*
CCc1ccc(NC(=O)C2CCN(c3nn4c(=O)cc(C)nc4s3)CC2)cc1 | -1.4 | 2.2 | -11.7% | -1.3 | -1.4 | 0.3
Cc1ccc(-c2[nH]ncc2CNCCc2cnn(-c3ccccc3)c2)cc1C | -4.5 | -12.8 | -17.6% | 34.1* | 1.1 | -27.1
Cc1ccc(C2=NC(c3ccc(F)cc3)=Nc3ccc(C)cc3N2)cc1 | 3.6 | -2.5 | u | 1.4 | 0.7 | -40.0*
O=C(N/N=C/C(Cl)=C/c1ccccc1)c1ccccn1 | -3.7 | -7.8 | -12.1% | 1.7 | -0.5 | -21.7
CCc1ccc(NC(=O)c2cnc(N3CCN(c4ccccn4)CC3)c3ccccc23)cc1 | -0.1 | -2.1 | u | 2.0 | 0.3 | -40.3*
C=Cc1ccc(Cn2c(=O)n(C)c(=O)c3sccc32)cc1 | -6.8 | -1.9 | -15.4% | 15.7 | -1.7 | -34.3*
COc1ccc(CCNC(=O)c2ccc3c(c2)c(C)c(C)n3Cc2ccccc2)c(OC)c1OC | 9.5 | -5.3 | -13.1% | 2.8 | 0.2 | -18.7
CC(=O)Oc1ccc(N2C(=O)c3cccc4c([N+](=O)[O-])ccc(c34)C2=O)cc1 | 19.6 | -7.5 | -12.9% | 2.1 | 1.0 | -41.4*
CCCCn1c(N)c(N(CC(C)C)C(=O)Cn2c(=O)cnc3ccccc32)c(=O)[nH]c1=O | -1.6 | -0.7 | -9.8% | 5.5 | -0.2 | -2.2
O=C(COCc1cc(-c2ccc(F)cc2)on1)Nc1cccc(C(F)(F)F)c1 | 2.7 | 0.3 | -26.9% | 5.3 | 0.6 | -12.7
CCCCn1c(=N)n(CCOc2ccccc2OC)c2ccccc21 | 3.6 | -7.7 | -16.4% | 32.7* | -1.0 | -3.0
Cc1nc(-c2coc3cc(OCC(=O)O)ccc3c2=O)cs1 | 1.4 | -3.2 | -12.3% | 0.0 | 1.3 | 3.2
CCc1ccccc1NC(=O)Cn1nnc(C(=O)NCc2ccco2)c1N | 14.5 | 0.2 | -25.4% | -0.9 | 0.0 | 15.5
CCN1C(=O)c2ccccc2Sc2ccc(NC(=O)COc3ccc(Cl)cc3)cc21 | 10.0 | -5.5 | -1.5% | 1.1 | 0.5 | -14.3
CC(C)c1ccc(NC(=O)Nc2cc3sccc3n2C)cc1 | 4.2 | -1.5 | -18.0% | -3.3 | -0.3 | -36.8*
CCCNCC(O)COc1ccccc1C(=O)CCc1ccccc1 (configuration not stated) | -8.8 | x | -12.6% | x | 1.5 | -51.9*
Cc1ccc(C(=O)n2nc(C)c(S(=O)(=O)N3CCCCCC3)c2C)cc1C | 34.9* | -2.8 | -22.0% | 4.2 | 0.1 | -14.9
CCOCCCn1c(=N)c(C(=O)NCc2cccnc2)cc2c(=O)n3cc(C)ccc3nc21 | -6.0 | -1.4 | -34.8% | 34.0* | 4.4 | -4.1
Nc1c(Cl)cc(-c2[nH]c3cc(C(=O)NCCO)ccc3c(=O)c2O)cc1Cl | 6.7 | -3.9 | -28.5% | 11.7 | 20.9 | 12.1
Cc1cccc(NS(=O)(=O)c2c(C)nc3sccn3c2=O)c1C | -0.7 | -4.9 | u | 8.3 | 0.8 | -7.4
COc1ccc(-c2noc(CN(C(=O)C(C)Oc3ccc(C)cc3)C(C)C)n2)cc1 (configuration not stated) | -0.3 | -1.1 | 1.7% | 2.4 | 0.2 | -15.3
Cc1cc2c(s1)c1cnn(Cc3cccc(F)c3F)c(=O)c1n2C | -2.0 | 4.9 | x | 0.7 | -0.1 | -9.5
Cc1ccc(S(=O)(=O)NC(=O)C2CCCCC2)cc1 | -1.4 | 4.7 | -10.7% | 3.4 | 0.9 | -36.1*
SMILES | TRHR PAM | D1 PAM | USP1 inh | D1 ag | TRHR ag | D1 antagonist
O=S(=O)(c1ccc(Cl)cc1)N1CCN(C(=S)Nc2ccc(F)c(Cl)c2)CC1 | -5.2 | -6.3 | -7.8% | 14.8 | 2.9 | -36.7*
CCOc1ccc(C(=O)NCc2ccc3c(c2)CCN3C(=O)c2ccccc2)cc1 | 2.4 | -1.4 | -10.2% | 0.1 | -0.8 | 9.6
Cc1ccc(C)c2[nH]c(=O)c(CN(CCN3CCCC3)C(=O)Nc3ccc(F)cc3)cc12 | 1.8 | -8.5 | -19.1% | 2.2 | -0.9 | -36.2*
CCC1CN(C(=O)N2CCC(C(=O)NCc3cc(OC)ccc3OC)CC2)c2ccccc2O1 (configuration not stated) | -6.9 | -5.0 | -9.1% | 2.6 | 0.2 | 9.3
Cc1cc(C)nc(/N=C(\N)Nc2ccc(CC(=O)OC(C)C)cc2)n1 | -8.0 | 2.6 | -0.7% | 24.1 | 12.8 | -49.5*
CC(C)Cc1nn2cc(-c3cccc(Br)c3)nc2s1 | 1.6 | 4.5 | -25.8% | 4.2 | 1.4 | 4.4
O=C(CSc1nnc(-c2cccs2)o1)c1cccs1 | -1.0 | -5.7 | -6.1% | 9.3 | -2.6 | -4.3
CC1(C)CC2CC(C)(CN2S(=O)(=O)c2ccc(C(=O)Nc3ccc(S(=O)(=O)N4CCOCC4)cc3)cc2)C1 (configuration not stated) | -6.2 | 2.6 | -15.6% | 4.7 | 1.7 | 22.0
CC1CCN(S(=O)(=O)c2ccc3c(ccn3CC(=O)NCc3ccc(N(C)C)cc3)c2)CC1 | -4.8 | 3.8 | -12.2% | 1.4 | 0.1 | -9.2
COC(=O)c1sc(NC(=O)c2c(-c3ccccc3)noc2C)nc1C | -5.6 | 4.3 | -12.7% | 1.4 | -0.9 | -2.4
CN(C(=O)COC(=O)c1c2c(nc3ccccc13)/C(=C/c1cccc([N+](=O)[O-])c1)CCC2)C1CCS(=O)(=O)C1 (configuration not stated) | 3.0 | -5.5 | -8.3% | 1.5 | 0.9 | -0.3
CCOc1ccc(-c2noc(CSc3nnc(Cc4ccccc4)n3-c3cccc(C)c3)n2)cc1 | 5.5 | 0.8 | -9.2% | 37.8* | 3.8 | -3.6
Cc1ccc(C(=O)C(C)[n+]2cccc(C(N)=O)c2)cc1 (configuration not stated) | 6.7 | -0.5 | -4.9% | 3.0 | 0.3 | -6.5
CC(=O)c1sc(NC(=O)C2(F)C(F)(F)C(F)(F)C(F)(F)C(F)(F)C2(F)F)nc1C | 1.7 | 3.5 | -10.4% | 23.3 | -1.2 | -35.0*
Clc1ccccc1Cn1nnc2c(NCCN3CCOCC3)ncnc21 | 3.6 | -0.2 | 0.6% | -1.0 | 0.3 | 5.8
CCCCn1c(CNC(=O)c2ccc(OC)cc2)nnc1SCC(=O)Nc1ccc(OC)cc1 | -2.3 | 1.4 | -21.5% | 1.2 | 0.2 | -4.0
O=S(=O)(NCCC1CC1(Cl)Cl)c1ccc(Cl)cc1 (configuration not stated) | -8.7 | -3.0 | -13.3% | 5.0 | 0.1 | -37.9*
COc1ccccc1C(=O)Nc1cccc(C(=O)OCc2cc(=O)n3c4c(sc3n2)CCCC4)c1 | 2.7 | 0.1 | -17.8% | 2.4 | 0.2 | -1.9
